Results published in PubChem BioAssay (Tox21).
Values without a mark were called inactive. Records with an inconclusive call do not appear. Where a call stands in place of a potency, no number is given. The source made the active and inactive calls. Unless noted, calls follow the shape of the dose curve; as a rule, active = well fitted curve in the direction sought with a large enough effect in the repeat runs; inconclusive = weak or mixed curves; inactive = no such curve, though single readings can be large; an effect the other way counts as inactive or inconclusive.

Tests used:
[1] = biological target: Thyrotropin-releasing hormone receptor (Homo sapiens) (UniProt P34981); assay: qHTS assay to identify small molecule agonists of the thyrotropin-releasing hormone receptor (TRHR) signaling pathway (AID 1346891; calls by dose curve;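 also: HEK293 cells expressing TRHR with calcium dye readout; series mostly up to about 58 µM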)
Chain of Thyrotropin-releasing hormone receptor (Homo sapiens) (P34981 whole entry, looked up): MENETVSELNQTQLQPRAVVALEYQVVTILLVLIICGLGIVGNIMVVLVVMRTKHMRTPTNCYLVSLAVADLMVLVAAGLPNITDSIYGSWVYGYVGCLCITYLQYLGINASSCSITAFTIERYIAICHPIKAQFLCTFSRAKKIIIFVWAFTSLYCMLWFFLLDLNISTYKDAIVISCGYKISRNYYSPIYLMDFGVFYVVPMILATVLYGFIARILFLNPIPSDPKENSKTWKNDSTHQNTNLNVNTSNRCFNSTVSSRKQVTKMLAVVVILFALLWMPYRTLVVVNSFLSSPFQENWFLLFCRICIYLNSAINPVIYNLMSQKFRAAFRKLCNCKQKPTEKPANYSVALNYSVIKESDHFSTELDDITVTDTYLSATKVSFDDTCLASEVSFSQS
Outline: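 Overnight-plated (18 h, 37 °C, 5% CO2) TRHR-Hek293 cells; 2 h calcium dye at 37 °C; compound in DMSO; 3-min kinetic fluorescence read.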

[2] = Human pregnane X receptor (PXR) small molecule agonists, qHTS cell viability counter screen (AID 1346977); also: nearly all actives have a fitted effect of over 50% in size
Outline: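 After a 5hr pre-incubation, PXR-Luc HepG2 cells received compounds plus positive control in DMSO and were kept 24hr at 37C. Cell viability was quantified by fluorescence from CellTiter-Fluor added for the final hour.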

[3] = Caspase-3/7 induction in HepG2 cells by small molecules, qHTS assay (AID 1346978); also: nearly all actives have a fitted effect of over 15% in size
Outline: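 Caspase-3/7 induction was measured by Caspase-Glo 3/7 luminescence (30 min, room temperature) after a 17 hr compound exposure of wild-type HepG2 cells seeded at 2,000 per well and pre-incubated 5 hr.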

[4] = Caspase-3/7 induction in CHO-K1 cells by small molecules, qHTS cell viability counter screen (AID 1346979); also: nearly all actives have a fitted effect of over 35% in size
Outline: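 Multiplexed with Caspase-Glo 3/7 in CHO-K1 cells, this counter screen added CellTiter-Fluor after 16hr of compound exposure and recorded fluorescence 1hr later.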

[5] = Caspase-3/7 induction in CHO-K1 cells by small molecules, qHTS assay (AID 1346980); also: nearly all actives have a fitted effect of over 15% in size
Outline: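 Luminescent Caspase-Glo 3/7 read (30min, room temperature) quantified apoptosis induction. Cells were wild-type CHO-K1, treated with compound for 17hr at 37 C and 5% CO2.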

[6] = Caspase-3/7 induction in HepG2 cells by small molecules, qHTS cell viability counter screen (AID 1346981); also: series mostly up to about 92 µM; nearly all actives have a fitted effect of over 30% in size
Outline: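 The parent HepG2 line is plated at 2,000 cells per well and rested 5 hr before compound pinning from DMSO stocks. Following a 16-hr treatment at 37 C, a fluorogenic live-cell substrate (CellTiter-Fluor) reports viability after 1 hr.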

[7] = biological target: Cytochrome P450 2D6 (Homo sapiens) (UniProt P10635); assay: Cytochrome P450 Family 2 Subfamily D Member 6 (CYP2D6) small molecule antagonists: luciferase reporter qHTS assay (AID 1671196); also: nearly all actives have a fitted effect of over 50% in size; also: potency is read from the fitted curve at half-maximal effect
Chain of Cytochrome P450 2D6 (Homo sapiens) (P10635 whole entry, looked up): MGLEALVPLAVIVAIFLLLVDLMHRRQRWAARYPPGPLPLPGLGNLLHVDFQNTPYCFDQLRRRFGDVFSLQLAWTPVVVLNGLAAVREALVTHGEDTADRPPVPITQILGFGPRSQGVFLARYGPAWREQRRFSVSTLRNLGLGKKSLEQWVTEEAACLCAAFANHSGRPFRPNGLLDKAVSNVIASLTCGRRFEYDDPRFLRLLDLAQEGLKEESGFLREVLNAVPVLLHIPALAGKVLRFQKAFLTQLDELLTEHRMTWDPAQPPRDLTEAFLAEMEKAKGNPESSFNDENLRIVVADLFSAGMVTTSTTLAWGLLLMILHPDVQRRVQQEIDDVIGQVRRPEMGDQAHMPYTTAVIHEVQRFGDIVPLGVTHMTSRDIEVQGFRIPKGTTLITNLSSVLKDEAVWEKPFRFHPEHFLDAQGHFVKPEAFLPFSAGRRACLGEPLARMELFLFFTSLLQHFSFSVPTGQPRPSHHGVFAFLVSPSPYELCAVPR
Outline: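 Quantitative HTS of Tox21 chemicals against CYP2D6 using a luminescent proluciferin substrate. After NADPH addition, 1 h room-temperature reaction; luminescence recorded 20 min post detection reagent.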

[8] = biological target: Cytochrome P450 2C19 (Homo sapiens) (UniProt P33261); assay: Cytochrome P450 Family 2 Subfamily C Member 19 (CYP2C19) small molecule antagonists: luciferase reporter qHTS assay (AID 1671197); also: nearly all actives have a fitted effect of over 65% in size; also: potency is read from the fitted curve at half-maximal effect
Chain of Cytochrome P450 2C19 (Homo sapiens) (P33261 whole entry, looked up): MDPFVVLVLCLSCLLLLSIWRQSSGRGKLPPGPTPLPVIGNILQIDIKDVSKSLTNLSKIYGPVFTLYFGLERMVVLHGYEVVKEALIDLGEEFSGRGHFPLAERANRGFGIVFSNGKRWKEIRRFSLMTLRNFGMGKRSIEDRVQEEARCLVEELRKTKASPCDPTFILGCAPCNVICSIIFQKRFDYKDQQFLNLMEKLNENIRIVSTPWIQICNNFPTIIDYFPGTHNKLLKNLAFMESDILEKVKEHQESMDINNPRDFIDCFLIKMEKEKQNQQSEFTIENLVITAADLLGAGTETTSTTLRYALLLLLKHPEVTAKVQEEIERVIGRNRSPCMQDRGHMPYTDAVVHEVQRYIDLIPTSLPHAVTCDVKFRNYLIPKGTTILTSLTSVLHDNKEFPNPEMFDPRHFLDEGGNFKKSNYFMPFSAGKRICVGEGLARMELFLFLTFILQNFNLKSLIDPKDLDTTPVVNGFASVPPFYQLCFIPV
Outline: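 Relative luminescence units recorded 20 min after the detection reagent stopped a 1 h, 37C CYP2C19 reaction on proluciferin substrate, which was started by NADPH regeneration following 10 min room-temperature compound preincubation; ketoconazole positive control.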

[9] = biological target: Cytochrome P450 2C9 (Homo sapiens) (UniProt P11712); assay: Cytochrome P450 Family 2 Subfamily C Member 9 (CYP2C9) small molecule antagonists: luciferase reporter qHTS assay (AID 1671198); also: series mostly up to about 120 µM; nearly all actives have a fitted effect of over 50% in size
Chain of Cytochrome P450 2C9 (Homo sapiens) (P11712 whole entry, looked up): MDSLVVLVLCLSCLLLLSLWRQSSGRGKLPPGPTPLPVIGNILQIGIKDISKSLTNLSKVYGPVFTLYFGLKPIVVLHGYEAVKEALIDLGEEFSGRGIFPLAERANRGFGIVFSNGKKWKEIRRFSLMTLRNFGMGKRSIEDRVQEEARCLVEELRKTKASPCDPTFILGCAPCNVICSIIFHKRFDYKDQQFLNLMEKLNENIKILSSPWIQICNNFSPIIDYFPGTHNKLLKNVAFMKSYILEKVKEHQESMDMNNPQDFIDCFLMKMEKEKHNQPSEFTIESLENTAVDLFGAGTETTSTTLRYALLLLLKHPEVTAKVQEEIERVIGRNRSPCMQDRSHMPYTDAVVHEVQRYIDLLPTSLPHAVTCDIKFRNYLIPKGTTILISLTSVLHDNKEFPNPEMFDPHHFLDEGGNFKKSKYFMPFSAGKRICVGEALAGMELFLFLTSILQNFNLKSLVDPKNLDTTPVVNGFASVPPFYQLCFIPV
Outline: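 Enzyme-substrate mix preincubated with compound 10 min at room temperature; reaction started with NADPH regeneration solution, 1 h 37C. Luminescent luciferin product read after 20 min detection reagent.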

[10] = biological target: Voltage-gated inwardly rectifying potassium channel KCNH2 (Homo sapiens) (UniProt Q12809); assay: Human Ether-a-go-go-Related Gene (hERG) channel small molecule antagonists: fluorescence cell-based qHTS assay (AID 1671200);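 also: hERG-expressing U2OS cells given a thallium stimulus after FluxOR II dye loading; series mostly up to about 77 µM; nearly all actives have a fitted effect of over 50% in size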
Chain of Voltage-gated inwardly rectifying potassium channel KCNH2 (Homo sapiens) (Q12809 whole entry, looked up): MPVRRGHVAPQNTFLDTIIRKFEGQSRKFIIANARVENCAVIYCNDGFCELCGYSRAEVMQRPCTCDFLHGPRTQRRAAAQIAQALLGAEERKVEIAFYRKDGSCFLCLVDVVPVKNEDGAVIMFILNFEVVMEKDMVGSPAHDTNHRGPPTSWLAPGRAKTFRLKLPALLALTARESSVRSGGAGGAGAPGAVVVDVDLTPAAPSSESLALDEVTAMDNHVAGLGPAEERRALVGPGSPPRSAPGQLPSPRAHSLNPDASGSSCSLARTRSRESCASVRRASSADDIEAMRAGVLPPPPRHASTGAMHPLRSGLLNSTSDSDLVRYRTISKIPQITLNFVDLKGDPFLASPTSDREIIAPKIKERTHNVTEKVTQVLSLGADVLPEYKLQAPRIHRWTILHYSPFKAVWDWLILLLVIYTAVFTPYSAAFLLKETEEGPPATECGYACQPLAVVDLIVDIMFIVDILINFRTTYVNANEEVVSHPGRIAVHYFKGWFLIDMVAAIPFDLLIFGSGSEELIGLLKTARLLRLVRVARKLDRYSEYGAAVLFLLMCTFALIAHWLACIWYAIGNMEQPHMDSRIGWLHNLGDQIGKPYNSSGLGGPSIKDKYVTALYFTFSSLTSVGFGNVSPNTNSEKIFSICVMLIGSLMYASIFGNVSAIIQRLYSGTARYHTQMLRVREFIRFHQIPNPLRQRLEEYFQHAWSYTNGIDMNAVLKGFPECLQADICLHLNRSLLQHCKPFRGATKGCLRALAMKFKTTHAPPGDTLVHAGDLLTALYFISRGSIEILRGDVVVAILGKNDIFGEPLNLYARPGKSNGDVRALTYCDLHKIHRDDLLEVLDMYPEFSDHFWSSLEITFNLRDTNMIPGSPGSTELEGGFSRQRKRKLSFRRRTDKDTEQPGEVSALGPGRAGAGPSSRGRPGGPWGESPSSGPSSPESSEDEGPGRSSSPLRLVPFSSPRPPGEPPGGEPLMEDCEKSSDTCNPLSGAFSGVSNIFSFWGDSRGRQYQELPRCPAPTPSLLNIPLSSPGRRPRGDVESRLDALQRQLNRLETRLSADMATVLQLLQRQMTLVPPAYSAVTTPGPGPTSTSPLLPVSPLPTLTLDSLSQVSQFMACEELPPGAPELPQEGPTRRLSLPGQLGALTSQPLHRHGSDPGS
Outline: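 Cell line hERG-U2OS; dye FluxOR II, 1 h RT dark; Tl+ stimulus; ex 480/em 540 nm, read each second for 2 min.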

[11] = biological target: Cytochrome P450 3A4 (Homo sapiens) (UniProt P08684); assay: Cytochrome P450 Family 3 Subfamily A Member 4 (CYP3A4) small molecule antagonists: luciferase reporter qHTS assay (AID 1671201)
Chain of Cytochrome P450 3A4 (Homo sapiens) (P08684 whole entry, looked up): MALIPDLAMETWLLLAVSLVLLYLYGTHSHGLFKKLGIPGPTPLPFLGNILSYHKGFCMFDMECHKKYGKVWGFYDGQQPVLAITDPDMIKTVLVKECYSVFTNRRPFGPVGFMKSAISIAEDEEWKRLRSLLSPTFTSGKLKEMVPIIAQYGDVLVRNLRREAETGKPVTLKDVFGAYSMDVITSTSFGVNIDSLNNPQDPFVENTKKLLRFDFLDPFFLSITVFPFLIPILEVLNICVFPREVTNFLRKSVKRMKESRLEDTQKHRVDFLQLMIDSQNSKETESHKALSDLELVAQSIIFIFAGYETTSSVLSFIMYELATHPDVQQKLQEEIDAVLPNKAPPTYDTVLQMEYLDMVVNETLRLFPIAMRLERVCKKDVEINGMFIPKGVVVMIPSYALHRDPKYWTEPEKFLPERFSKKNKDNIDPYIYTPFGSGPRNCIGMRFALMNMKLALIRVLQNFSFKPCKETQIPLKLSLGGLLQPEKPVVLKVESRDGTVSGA
Outline: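 Room-temperature assay throughout: 10 min compound–enzyme/substrate preincubation, 1 h reaction after NADPH regeneration solution, 20 min detection. Luciferin formed from proluciferin substrate is quantified by luminescence.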

[12] = biological target: Nuclear receptor subfamily 1 group I member 2 (Homo sapiens) (UniProt O75469); assay: Human pregnane X receptor (PXR) small molecule agonists, qHTS assay (AID 1346982); also: nearly all actives have a fitted effect of over 35% in size
Chain of Nuclear receptor subfamily 1 group I member 2 (Homo sapiens) (O75469 whole entry, looked up): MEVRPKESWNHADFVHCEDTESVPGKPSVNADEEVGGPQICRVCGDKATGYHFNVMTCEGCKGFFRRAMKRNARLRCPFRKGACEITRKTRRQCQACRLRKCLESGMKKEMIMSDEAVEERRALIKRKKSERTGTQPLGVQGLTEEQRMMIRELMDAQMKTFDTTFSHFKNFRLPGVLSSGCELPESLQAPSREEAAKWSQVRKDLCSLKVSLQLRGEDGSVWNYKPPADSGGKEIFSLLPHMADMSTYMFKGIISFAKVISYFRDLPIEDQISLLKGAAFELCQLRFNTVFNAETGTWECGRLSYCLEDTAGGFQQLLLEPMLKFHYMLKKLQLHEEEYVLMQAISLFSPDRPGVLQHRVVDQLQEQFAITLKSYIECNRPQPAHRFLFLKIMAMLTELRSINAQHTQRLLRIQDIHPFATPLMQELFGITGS
Outline: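 After plating in 5% charcoal-stripped FBS and a 5 hr rest, PXR-Luc HepG2 cells received compounds in DMSO. Following 24 hr at 37 C, ONE-Glo was added and light output read.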

[13] = biological target: Cytochrome P450 1A2 (Homo sapiens) (UniProt P05177); assay: Cytochrome P450 Family 1 Subfamily A Member 2 (CYP1A2) small molecule antagonists: luciferase reporter qHTS assay (AID 1671199); also: nearly all actives have a fitted effect of over 50% in size; also: potency is read from the fitted curve at half-maximal effect
Chain of Cytochrome P450 1A2 (Homo sapiens) (P05177 whole entry, looked up): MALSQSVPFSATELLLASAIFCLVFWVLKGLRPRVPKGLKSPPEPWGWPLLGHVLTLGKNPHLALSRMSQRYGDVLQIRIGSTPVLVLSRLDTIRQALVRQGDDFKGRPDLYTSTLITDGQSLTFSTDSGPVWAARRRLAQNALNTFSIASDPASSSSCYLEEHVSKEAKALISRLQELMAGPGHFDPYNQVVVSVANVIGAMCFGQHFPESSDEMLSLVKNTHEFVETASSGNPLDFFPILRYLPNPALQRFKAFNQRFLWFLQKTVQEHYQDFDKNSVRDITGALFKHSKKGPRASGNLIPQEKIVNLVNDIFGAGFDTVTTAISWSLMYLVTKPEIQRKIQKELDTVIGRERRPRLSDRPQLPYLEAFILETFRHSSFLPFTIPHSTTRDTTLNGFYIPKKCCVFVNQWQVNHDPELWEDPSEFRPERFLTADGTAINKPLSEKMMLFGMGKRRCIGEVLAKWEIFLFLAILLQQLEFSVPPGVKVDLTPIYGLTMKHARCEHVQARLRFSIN
Outline: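 Quantitative high-throughput format using the P450-Glo CYP1A2 system. Reaction initiated by NADPH regeneration solution, 1 h at room temperature, then stopped with detection reagent; luminescence measured 20 min later.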

[14] = biological target: Nuclear receptor subfamily 1 group I member 2 (Rattus norvegicus) (UniProt Q9R1A7); assay: Rat pregnane X receptor (rPXR) activation by small molecules, qHTS assay (AID 1346983); details: rPXR luciferase reporter cells, One-Glo luminescence, 24 h; hits give high values; also: nearly all actives have a fitted effect of over 20% in size
Chain of Nuclear receptor subfamily 1 group I member 2 (Rattus norvegicus) (Q9R1A7 whole entry, looked up): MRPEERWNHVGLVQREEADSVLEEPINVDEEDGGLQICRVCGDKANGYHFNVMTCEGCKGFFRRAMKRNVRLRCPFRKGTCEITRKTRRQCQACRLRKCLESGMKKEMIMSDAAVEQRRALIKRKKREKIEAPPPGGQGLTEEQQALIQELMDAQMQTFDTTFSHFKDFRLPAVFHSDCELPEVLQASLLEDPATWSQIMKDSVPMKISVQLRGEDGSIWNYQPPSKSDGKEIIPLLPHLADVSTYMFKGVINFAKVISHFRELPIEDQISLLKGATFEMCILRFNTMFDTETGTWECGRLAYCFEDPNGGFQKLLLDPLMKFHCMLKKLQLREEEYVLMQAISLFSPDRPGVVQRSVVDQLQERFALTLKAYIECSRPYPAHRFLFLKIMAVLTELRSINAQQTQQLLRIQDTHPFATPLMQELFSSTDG
Outline: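 Luminescent readout (One-Glo luciferase, 30 min room temperature) followed 24 hr compound treatment at 37 C of rPXR cells plated 2,000 per well and preincubated 5hr; qHTS format with compounds delivered in DMSO.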

[15] = biological target: Nuclear receptor subfamily 1 group I member 2 (Homo sapiens) (UniProt O75469); assay: CYP3A4 induction through human pregnane X receptor (PXR) by small molecules, qHTS assay (AID 1346984); also: nearly all actives have a fitted effect of over 40% in size
Outline: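 Human PXR activation is tracked via CYP3A4 promoter-luciferase in DPX-2 (HepG2) cells. Compounds treat cells for 24hr at 37C, and luminescence is read after One-Glo.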

[16] = biological target: Nuclear receptor subfamily 1 group I member 2 (Homo sapiens) (UniProt O75469); assay: Human pregnane X receptor (PXR) activation by small molecules, qHTS assay (AID 1346985); also: nearly all actives have a fitted effect of over 40% in size
Outline: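 DPX-2 cells (HepG2 co-transfected with a PXR response element and a CYP3A4-promoter luciferase construct) were seeded at 2,000 per well, rested 5 hr at 37C, then exposed to DMSO-dissolved compounds for 24 hr. Activation was read as luciferase luminescence.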

| Structure (SMILES) | outcome [1] | Potency [2] | Potency [3] | Potency [4] | outcome [5] | Potency [6] | Potency [7] | Potency [8] | Potency [9] | Potency [10] | Potency [11] | Potency [12] | Potency [13] | max activation [14] [%] | Potency [15] | Potency [16] |
| --- | --- | --- | --- | --- | --- | --- | --- | --- | --- | --- | --- | --- | --- | --- | --- | --- |
| O=C1CC2CC1C1CCCC21 (stereo unspecified) | inactive | inactive | inactive | inactive | inactive | inactive | inactive | inactive | inactive | inactive | inactive |  |  |  |  |  |
| COc1ccccc1OCC(O)CN1CCN(CC(=O)Nc2c(C)cccc2C)CC1 (stereo unspecified) | inactive | inactive | inactive | inactive | inactive | inactive |  | inactive |  |  |  | inactive | inactive |  |  |  |
| COC(=O)c1ccc(C)cc1C1=NC(C)(C(C)C)C(=O)N1 (stereo unspecified) | inactive | inactive | inactive | inactive | inactive | inactive |  | inactive | inactive | inactive |  |  | inactive |  |  |  |
| CCCN(CCC)CCc1cccc2c1CC(=O)N2 | inactive | inactive | inactive | inactive | inactive | inactive |  | inactive | inactive |  | inactive | inactive |  |  |  |  |
| CCN1CCC[C@H]1CNC(=O)c1cc(S(N)(=O)=O)ccc1OC | inactive | inactive | inactive | inactive | inactive | inactive | 15.5 µM (active) | inactive | inactive | inactive | inactive |  | inactive | -2.59 |  |  |
| N=C(N)c1ccccc1 | inactive | inactive | inactive | inactive | inactive | inactive |  | inactive | inactive | inactive | inactive | inactive | inactive |  |  |  |
| CC(C)(O)C#CC(C)(C)O | inactive | inactive | inactive | inactive | inactive | inactive |  | inactive | inactive | inactive |  | inactive |  |  |  |  |
| Cc1cnc(NS(=O)(=O)c2ccc(N)cc2)nc1 | inactive | inactive | inactive | inactive | inactive | inactive |  | inactive | inactive |  | inactive | inactive | inactive |  |  |  |
| OC1CCCCC1c1ccccc1 (stereo unspecified) | inactive | inactive | inactive | inactive |  | inactive | inactive | 79.6 µM (active) |  |  | inactive | inactive | inactive |  |  |  |
| COc1nc(N)nc2c1ncn2[C@@H]1O[C@H](CO)[C@@H](O)[C@@H]1O | inactive | inactive | inactive | inactive | inactive | inactive | inactive | inactive | inactive | inactive | inactive |  | 24.5 µM (active) |  |  |  |
| Nc1nc2c(ncn2COC(CO)CO)c(=O)[nH]1 | inactive | inactive | inactive | inactive |  | inactive | inactive | inactive | inactive | inactive | inactive | inactive | inactive | 0.872 | inactive | inactive |
| CCOC(=O)[C@H](CCc1ccccc1)N[C@@H](C)C(=O)N1[C@H](C(=O)O)C[C@@H]2CCC[C@@H]21 | inactive | inactive | inactive | inactive |  | inactive | inactive | inactive | inactive | inactive |  | inactive | inactive | -3.39 |  | inactive |
| O=Cc1cccc([N+](=O)[O-])c1 | inactive | inactive | inactive | inactive | inactive | inactive |  | inactive | inactive |  | inactive | inactive | 39.7 µM (active) |  |  |  |
| c1ccc(CC2=NCCN2)cc1 | inactive | inactive | inactive | inactive |  | inactive |  |  | inactive | inactive | inactive | inactive | inactive | -1.57 | inactive | inactive |
| CC(=O)c1ccccc1O | inactive |  | inactive | inactive | inactive | inactive | inactive | inactive |  |  | inactive | inactive |  |  |  |  |
| CCOC(=O)c1cccc(N)c1 | inactive |  | inactive | inactive | inactive | inactive |  | inactive | inactive | inactive |  | inactive | 5.75 µM (active) |  | inactive |  |
| CC(=O)Nc1ccc(S(N)(=O)=O)cc1 | inactive | inactive | inactive | inactive |  | inactive | inactive |  | inactive | inactive | inactive | inactive | inactive |  |  |  |
| CC(C)CNCC(C)C | inactive |  | inactive | inactive | inactive | inactive | inactive | inactive | inactive | inactive | inactive | inactive | inactive |  |  |  |
| C/C=C(\C)C#N | inactive |  | inactive | inactive | inactive | inactive | inactive | 78.4 µM (active) |  | inactive |  | inactive |  |  |  |  |
| Cc1[nH]c(=O)c(C#N)cc1-c1ccc2nccn2c1 | inactive |  | inactive | inactive | inactive | inactive | inactive | inactive | inactive |  | inactive | inactive | inactive | 0.264 | inactive | inactive |
